Inconclusive results are not listed. The source made the active and inactive calls. Unless noted, the call rests on the fitted dose curve; in most records, active means well fitted curve in the direction sought with a large enough effect in the repeat runs; inconclusive means weak or mixed curves; inactive means no such curve, though single readings can be large; an effect the other way counts as inactive or inconclusive.

The nature of assay [1]: qHTS assay to identify small molecule antagonists of the thyroid receptor (TR) signaling pathway - cell viability counter screen (AID 743064). Further: nearly all actives have a fitted effect of over 50% in size. In a few lines: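 In rat pituitary GH3.TRE-Luc reporter cells co-exposed to compound and 1 nM T3 for 23.5 h, cytotoxicity was assessed with CellTiter-Fluor in the same wells, read by fluorescence.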
Assay [2] is described as follows: qHTS assay to identify small molecule antagonists of the thyroid receptor (TR) signaling pathway (AID 743065). Further: series mostly up to about 70 µM; nearly all actives have a fitted effect of over 55% in size. In a few lines: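 GH3.TRE-Luc rat pituitary cells carrying two TR response elements driving luciferase were plated for 4 h, given compound plus 1 nM T3 (final), and incubated 23.5 h at 37 C. ONE-Glo luminescence measured reporter inhibition; CellTiter-Fluor fluorescence tracked cytotoxicity.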
In general terms: qHTS replaces the single test concentration by a dilution series.

The subject of assay [3] is thyroid hormone receptor (rat, GH3 cells). Put plainly: qHTS assay to identify small molecule agonists of the thyroid receptor (TR) signaling pathway (AID 743066; calls by dose curve).
The target of assay [4] is Estrogen receptor (Homo sapiens) (UniProt P03372). Put plainly: qHTS assay to identify small molecule antagonists of the estrogen receptor alpha (ER-alpha) signaling pathway (AID 743069; active means well fitted curve in the direction sought with a large enough effect in the signal ratio in the repeat runs, not every such curve was filed as active; the % refers to the signal ratio). The essentials:
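HEK293 cells stably carrying an ER-alpha-UAS-bla beta-lactamase reporter were pre-cultured overnight in 2% charcoal-stripped FBS medium. Test compounds in DMSO were added together with 17beta-estradiol for 18 hr at 37C. Read-out was fluorescence after 2 hr with LiveBLAzer B/G FRET substrate at room temperature.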

Assay [5] is described as follows: qHTS assay to identify small molecule antagonists of the estrogen receptor alpha (ER-alpha) signaling pathway - cell viability counter screen (AID 743074; calls by dose curve; further: nearly all actives have a fitted effect of over 45% in size).
Assay [6] deals with Estrogen receptor (Homo sapiens) (UniProt P03372). The experiment in a line: qHTS assay to identify small molecule agonists of the estrogen receptor alpha (ER-alpha) signaling pathway (AID 743075; calls by dose curve).
Assay [7] has the same target. Put plainly: qHTS assay to identify small molecule agonists of the estrogen receptor alpha (ER-alpha) signaling pathway using the BG1 cell line (AID 743079). Further: nearly all actives have a fitted effect of over 20% in size. Further: potency means the concentration at half of the fitted maximal effect.
A short description of assay [8]: qHTS assay to identify small molecule antagonists of the estrogen receptor alpha (ER-alpha) signaling pathway using the BG1 cell line (AID 743080; calls by dose curve;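 further: BG1 cells stimulated with 17beta-estradiol alongside compound; series mostly up to about 70 µM; nearly all actives have a fitted effect of over 25% in size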). In a few lines:
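BG1-Luc-4E2 cells (endogenous full-length ER-alpha, 4xERE luciferase) hormone-starved 5 days in charcoal-stripped FBS, plated 4,000/well for 24 h, then compound plus 17beta-estradiol for 21.5 h at 37 C; ONE-Glo luminescence read.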

Assay [9] in a line: qHTS assay to identify small molecule antagonists of the estrogen receptor alpha (ER-alpha) signaling pathway using the BG1 cell line - cell viability counter screen (AID 743081).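 Further: compound given together with 17beta-estradiol as the ER stimulus; series mostly up to about 70 µM; nearly all actives have a fitted effect of over 45% in size.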
For a further assay, the target named is Aromatase (Homo sapiens) (UniProt P11511). The experiment in a line: qHTS assay to identify aromatase inhibitors (AID 743083). Further: series mostly up to about 70 µM; nearly all actives have a fitted effect of over 55% in size.
Assay [10] can be described thus: qHTS assay to identify aromatase inhibitors - cell viability counter screen (AID 743084).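 Further: cells stimulated with testosterone during compound exposure; nearly all actives have a fitted effect of over 55% in size.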
In assay [11] the target is Aryl hydrocarbon receptor (Homo sapiens) (UniProt P35869). Put plainly: qHTS assay to identify small molecule that activate the aryl hydrocarbon receptor (AhR) signaling pathway (AID 743085).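 Further: HG2L7.5c1 human HepG2 liver cells with stably integrated DRE-driven firefly reporter; series mostly up to about 70 µM; nearly all actives have a fitted effect of over 15% in size.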 The essentials:
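AhR agonist activity is inferred from enhanced light output of a DRE-controlled firefly luciferase reporter in HepG2 cells, measured with ONE-Glo following 24 h treatment at 37C.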

A short description of assay [12]: qHTS assay to identify small molecule that activate the aryl hydrocarbon receptor (AhR) signaling pathway - cell viability counter screen (AID 743086).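 Further: HepG2 liver cells carrying the AhR DRE luciferase reporter; series mostly up to about 70 µM; nearly all actives have a fitted effect of over 45% in size.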 In a few lines:
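HepG2-AhR-luc (HG2L7.5c1) cells, 4000/well, were preincubated 5 h at 37C, exposed to compound in qHTS format for 24 hr at 37C, then given CellTiter-Fluor for 30 min; viability was read as fluorescence in the reporter wells.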

Assay [13] in a line: qHTS assay to identify small molecule antagonists of the peroxisome proliferator-activated receptor gamma (PPARg) signaling pathway - cell viability counter screen (AID 743194). Further: nearly all actives have a fitted effect of over 55% in size. In a few lines: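 PPARg-UAS-bla HEK293H cells were plated, rested 5 h at 37 C, then treated with compounds plus rosiglitazone (50 nM final) for 17 h at 37 C; viability was then read by CellTiter-Glo luminescence after 30 min at room temperature.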

Assay [14] in a line: qHTS assay for small molecule agonists of the antioxidant response element (ARE) signaling pathway (AID 743202; active means well fitted activation curve with a large enough effect in the signal ratio in the repeat runs, not every such curve was filed as active; the % refers to the signal ratio). The essentials:
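Read-out: LiveBLAzer B/G FRET substrate fluorescence after 2 h at room temperature, following 16 h compound treatment at 37 C of HepG2 cells carrying an ARE-driven beta-lactamase reporter.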

Assay [15] can be described thus: qHTS assay for small molecule activators of the heat shock response signaling pathway - cell viability counter screen (AID 743209). Further: nearly all actives have a fitted effect of over 50% in size. In a few lines:
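Readout: CellTiter-Glo luminescence, 30 min at room temperature. System: HSE-bla HeLa cells, 1500/well, plated overnight. Treatment: compounds in DMSO, 5 h at 37 C.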

Assay [16] in a line: qHTS assay for small molecule activators of the heat shock response signaling pathway (AID 743210; active means well fitted activation curve with a large enough effect in the signal ratio in the repeat runs, with a control signal flat, not every such curve was filed as active; the % refers to the signal ratio; further: series mostly up to about 63 µM). In a few lines: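 HSE-bla HeLa cells (beta-lactamase reporter under heat shock response elements) were exposed to compounds for 5 h at 37 C, then loaded with LiveBLAzer B/G FRET substrate for 2.5 h at room temperature before fluorescence reading.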
The target of assay [17] is Peroxisome proliferator-activated receptor gamma (Homo sapiens) (UniProt P37231). Put plainly: qHTS assay to identify small molecule agonists of the peroxisome proliferator-activated receptor gamma (PPARg) signaling pathway (AID 743094; active means well fitted activation curve with a large enough effect in the signal ratio in the repeat runs, not every such curve was filed as active; the % refers to the signal ratio). The essentials: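 Compounds dissolved in DMSO were added to PPARg UAS-bla HEK293H cells for 17 h at 37C, and reporter expression was quantified by fluorescence intensity after 1 h with LiveBLAzer B/G FRET substrate.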

The nature of assay [18]: qHTS assay for small molecule agonists of the antioxidant response element (ARE) signaling pathway - cell viability counter screen (AID 743203; calls by dose curve; further: nearly all actives have a fitted effect of over 55% in size). The essentials:
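Following 16 hrs of compound treatment at 37C, HepG2 cells with an ARE-controlled beta-lactamase gene were lysed with CellTiter-Glo. Luminescence was read after 30 min at room temperature.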

The target of assay [19] is Peroxisome proliferator-activated receptor gamma (Homo sapiens) (UniProt P37231). Put plainly: qHTS assay to identify small molecule antagonists of the peroxisome proliferator-activated receptor gamma (PPARg) signaling pathway (AID 743191; calls by dose curve; further: series mostly up to about 63 µM; nearly all actives have a fitted effect of over 30% in size). In a few lines:
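GeneBLAzer PPARg UAS-bla HEK293H cells carrying a UAS-driven beta-lactamase reporter were plated at 3000 cells/well, preincubated 5 h at 37C, then given compound for 17 h at 37C; LiveBLAzer B/G FRET substrate was read after 1 h at room temperature.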

Chain of Aryl hydrocarbon receptor (Homo sapiens) (P35869 whole entry, looked up): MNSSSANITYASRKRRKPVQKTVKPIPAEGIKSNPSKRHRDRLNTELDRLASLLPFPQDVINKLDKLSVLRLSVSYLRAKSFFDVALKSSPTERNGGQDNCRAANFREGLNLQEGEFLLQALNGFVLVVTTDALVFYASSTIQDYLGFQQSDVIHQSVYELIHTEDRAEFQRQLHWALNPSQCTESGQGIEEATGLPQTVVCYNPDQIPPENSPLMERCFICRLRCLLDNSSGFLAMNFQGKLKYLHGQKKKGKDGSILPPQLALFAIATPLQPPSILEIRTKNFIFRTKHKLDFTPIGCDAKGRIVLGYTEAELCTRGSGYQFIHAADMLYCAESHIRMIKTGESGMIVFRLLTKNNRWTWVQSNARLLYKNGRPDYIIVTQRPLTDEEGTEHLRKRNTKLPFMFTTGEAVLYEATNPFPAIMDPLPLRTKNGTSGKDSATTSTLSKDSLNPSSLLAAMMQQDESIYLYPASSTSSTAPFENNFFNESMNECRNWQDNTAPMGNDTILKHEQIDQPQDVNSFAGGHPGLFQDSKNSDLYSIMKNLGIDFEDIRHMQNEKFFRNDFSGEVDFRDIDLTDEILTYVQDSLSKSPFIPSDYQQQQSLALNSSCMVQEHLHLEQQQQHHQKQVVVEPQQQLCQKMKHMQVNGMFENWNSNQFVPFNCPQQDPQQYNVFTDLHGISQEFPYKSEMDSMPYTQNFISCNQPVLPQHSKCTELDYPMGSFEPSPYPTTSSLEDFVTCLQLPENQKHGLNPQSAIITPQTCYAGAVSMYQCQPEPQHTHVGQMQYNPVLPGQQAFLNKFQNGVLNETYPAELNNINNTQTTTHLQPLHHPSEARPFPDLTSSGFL
Chain of Estrogen receptor (Homo sapiens) (P03372 whole entry, looked up): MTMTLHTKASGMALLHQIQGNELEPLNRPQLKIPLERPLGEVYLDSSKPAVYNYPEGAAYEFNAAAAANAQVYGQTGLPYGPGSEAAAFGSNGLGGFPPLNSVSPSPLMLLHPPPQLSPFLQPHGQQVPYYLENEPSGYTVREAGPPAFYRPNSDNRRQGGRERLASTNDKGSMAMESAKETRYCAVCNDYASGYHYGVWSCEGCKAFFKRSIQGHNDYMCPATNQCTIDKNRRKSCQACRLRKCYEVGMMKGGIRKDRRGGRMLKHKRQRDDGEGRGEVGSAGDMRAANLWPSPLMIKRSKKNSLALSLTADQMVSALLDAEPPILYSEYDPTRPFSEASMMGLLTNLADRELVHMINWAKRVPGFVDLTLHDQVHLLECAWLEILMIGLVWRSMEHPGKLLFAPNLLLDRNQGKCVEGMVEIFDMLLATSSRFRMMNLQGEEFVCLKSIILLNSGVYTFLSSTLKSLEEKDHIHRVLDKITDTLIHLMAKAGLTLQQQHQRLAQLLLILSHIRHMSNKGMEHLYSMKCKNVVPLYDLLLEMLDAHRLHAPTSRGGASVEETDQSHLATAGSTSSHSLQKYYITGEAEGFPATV
Chain of Aromatase (Homo sapiens) (P11511 whole entry, looked up): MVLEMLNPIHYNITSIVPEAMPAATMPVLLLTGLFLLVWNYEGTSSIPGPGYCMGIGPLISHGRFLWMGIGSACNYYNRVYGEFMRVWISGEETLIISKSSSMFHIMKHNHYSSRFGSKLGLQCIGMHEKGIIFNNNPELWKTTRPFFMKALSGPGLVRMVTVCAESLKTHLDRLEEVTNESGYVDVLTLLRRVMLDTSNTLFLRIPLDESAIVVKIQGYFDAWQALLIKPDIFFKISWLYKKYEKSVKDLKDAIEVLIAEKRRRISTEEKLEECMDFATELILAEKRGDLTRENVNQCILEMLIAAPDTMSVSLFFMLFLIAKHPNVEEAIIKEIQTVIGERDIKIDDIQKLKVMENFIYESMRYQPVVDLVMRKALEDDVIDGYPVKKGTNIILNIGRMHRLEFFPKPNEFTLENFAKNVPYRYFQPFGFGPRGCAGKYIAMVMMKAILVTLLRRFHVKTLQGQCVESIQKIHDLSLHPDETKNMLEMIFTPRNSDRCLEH
Chain of Peroxisome proliferator-activated receptor gamma (Homo sapiens) (P37231 whole entry, looked up): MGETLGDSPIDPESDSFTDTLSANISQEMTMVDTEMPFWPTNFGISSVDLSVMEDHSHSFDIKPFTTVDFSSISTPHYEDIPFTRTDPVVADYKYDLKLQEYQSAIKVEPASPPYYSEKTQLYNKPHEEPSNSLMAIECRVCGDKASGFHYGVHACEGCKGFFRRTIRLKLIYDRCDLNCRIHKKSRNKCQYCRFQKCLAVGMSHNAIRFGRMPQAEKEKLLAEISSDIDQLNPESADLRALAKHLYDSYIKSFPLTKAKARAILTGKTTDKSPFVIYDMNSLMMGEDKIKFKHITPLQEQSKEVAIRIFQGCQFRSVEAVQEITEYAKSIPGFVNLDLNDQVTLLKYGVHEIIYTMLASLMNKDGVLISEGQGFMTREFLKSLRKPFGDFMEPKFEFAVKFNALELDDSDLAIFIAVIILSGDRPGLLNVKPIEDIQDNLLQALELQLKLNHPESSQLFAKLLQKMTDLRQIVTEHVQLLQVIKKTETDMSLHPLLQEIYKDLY

For `O=C(O)COc1nn(Cc2ccccc2)c2ccccc12`, the Potency result (in assay [1]; in assay [2]; in [6]; in assay [7]; in assay [9]; with Aromatase (Homo sapiens)) was “inactive” throughout. Also, the Potency result in [10], in [11], in assay [12] and in [14] was “inactive” in each case. For the same compound, the outcome in assay [3], in [4], in assay [5], in assay [8], in [13] and in assay [15] was inactive. Further, the call in assay [16] was inactive.

Regarding `c1cnc(N2CCN(Cc3ccc4c(c3)OCO4)CC2)nc1`, the Potency entry (in assay [1]; in [2]; in assay [6]; in [7]; in [9]; with Aromatase (Homo sapiens)) was “inactive” throughout. The Potency entry in assay [10], in [12], in [14] and in assay [18] was “inactive” each time. Further, the call in [3], in assay [4], in [5], in [8], in assay [17] and in assay [13] was inactive. Further, the call in assay [16] was inactive.

Take `C1CN(CCOCCN2CCOCC2)CCO1`: the Potency result (in assay [1]; in assay [2]; in assay [6]; in assay [7]; in assay [9]; with Aromatase (Homo sapiens)) was “inactive” each time. The Potency result in assay [10], in assay [11], in assay [12], in assay [19] and in [14] was “inactive” in each case. Besides, the call in [3], in [4], in assay [5], in [8], in assay [17] and in [15] was inactive. The result in [16] was inactive.

Consider `CS(=O)(=O)O`, for which the Potency entry (in assay [1]; in assay [2]; in assay [6]; in assay [7]; in [9]; with Aromatase (Homo sapiens)) was “inactive” in each case. Besides, the Potency result in [10], in [11], in assay [12], in [14] and in assay [18] was “inactive” in each case. Moreover, the compound was called inactive in assay [3], in assay [4], in assay [5], in assay [8], in assay [13] and in assay [15]. In addition, the call in assay [16] was inactive.

As for `C=CCS(=O)(=O)O`, the Potency entry (in [1]; in assay [2]; in assay [6]; in [7]; in assay [9]; with Aromatase (Homo sapiens)) was “inactive” in each case. In addition, the Potency entry in [10], in assay [12], in assay [14] and in assay [18] was “inactive” each time. Further, the compound was classed as inactive in assay [3], in [4], in assay [5], in assay [8], in assay [17] and in [13]. Besides, the compound was called inactive in [15] and in [16].

As for `O=c1cc(CO)occ1O`, the Potency result (in assay [1]; in assay [2]; in [6]; in assay [7]; in [9]; with Aromatase (Homo sapiens)) was “inactive” throughout. In addition, the Potency result in [10], in assay [11], in assay [12], in assay [19] and in assay [14] was “inactive” in each case. Moreover, the outcome in assay [3], in assay [4], in assay [5], in assay [8], in [17] and in [13] was inactive. Besides, the result in assay [15] and in [16] was inactive.

Take `CCCCC(CC)COC(=O)c1ccccc1O` (stereo not drawn): the Potency entry (in assay [1]; in assay [2]; in [6]; in assay [9]; with Aromatase (Homo sapiens); in assay [10]) was “inactive” in each case. Also, the Potency entry in assay [11], in assay [12], in [14] and in assay [18] was “inactive” throughout. Besides, the compound was classed as inactive in assay [3], in [4], in assay [5], in assay [8], in assay [17] and in assay [13]. Besides, the compound was classed as inactive in assay [16]. In addition, the Potency in assay [7] is 16.8 µM (active).

Take `CCCCCSCCCCC`: the Potency result (in [1]; in [2]; in assay [6]; in [7]; in [9]; with Aromatase (Homo sapiens)) was “inactive” in each case. The Potency result in assay [10], in assay [11], in [12], in assay [14] and in assay [18] was “inactive” each time. For the same compound, the compound was classed as inactive in assay [3], in assay [4], in [5], in assay [8], in assay [17] and in [15]. The result in assay [16] was inactive.

For the origin of these results see PubChem BioAssay (Tox21).
